# Laboratory results reported in PubChem BioAssay AID588778 (Southern Research Institute, 2011).
# Screen size: about 10,000 compounds; fewer than 10 were called active. The rule behind the calls is not given here. A selection follows.
# Test: Vibrio cholerae motility inhibitors, OD read-out (AID 588778)
# Conditions: stronger effect = higher value
# [1] = measured here: bacterial viability at 10 ug/mL
SMILES,inhibition (concentration not given here),inhibition [1] [%]
O=C(Nc1cnccn1)c1cccs1,20.3% (inactive),10.6
CCOC(=O)N1CCN(C(=O)c2ccc(C#CC3(O)CCCCC3)cc2)CC1,-17.2% (inactive),-5.67
CC(C)N=C(NS(=O)(=O)c1ccccc1)c1ccccc1,-3.11% (inactive),-1.85
Cc1nc(NC(=O)c2c(F)c(F)c(F)c(F)c2F)ccc1I,13% (inactive),0.675
COc1ccc2[nH]cc(CCNS(=O)(=O)Cc3ccccc3)c2c1,8.63% (inactive),0.04
O=C(NC(=S)NCc1ccccc1)C1CC1,12.4% (inactive),5.74
CC(NC(=O)c1ccco1)c1ccc(I)cc1 (stereo unspecified),15.8% (inactive),23.3
CSc1cccc(NC(=O)Cn2c(C)c(C=O)c3ccccc32)c1,20.7% (inactive),5.17
CC(C)(C)OC(=O)NNC(=O)Nc1ccccc1C(F)(F)F,15.3% (inactive),31.8
O=C(O)c1ccc(NC(=O)c2ccc(Cl)cc2)c(NC(=O)c2ccc(Cl)cc2)c1,-7.79% (inactive),-2.21
N#Cc1cc2c(nc1SCC1(O)CCCc3ccccc31)CCCC2 (stereo unspecified),8.28% (inactive),-3.11
COc1ccc(-c2csc3ncnc(Oc4cccc5cccnc45)c23)cc1,-32.6% (inactive),-9.37
COc1cccc2cc(C(=O)Nc3scc(-c4ccc(F)cc4)c3C(=O)OC(C)C)c(=O)oc12,-22.6% (inactive),-8.21
O=[N+]([O-])c1cccc(CN2CCC(N3CCCC3)CC2)c1,-18.4% (inactive),-10.2
NC(=O)C1(N2CCCCC2)CCN(C(=O)CSc2nc3ccccc3o2)CC1,4.33% (inactive),-1.26
CCN(CC#CCCOC(C)=O)c1ccccc1,-9.42% (inactive),-8.17
O=C(NC(=S)Nc1ccc(Cl)cc1C(F)(F)F)c1ccccc1I,-7.41% (inactive),-8.11
COc1cc(C=O)ccc1OC(=O)c1nsc(Cl)c1Cl,2.31% (inactive),2.66
O=C(NCCSc1ccc(Cl)cc1)Nc1ccccc1,52.1% (inactive),14.4
Cc1ccc(F)c(NC(=O)CN2C(=O)CSc3ccccc32)c1,16.3% (inactive),13.8
CCCCCOc1ccc(NC(=O)C(=O)NCCN2CCOCC2)cc1,-4.07% (inactive),-7.64
COc1ccc(C(=O)N(Cc2ccc(C)o2)C2CCS(=O)(=O)C2)cc1Cl (stereo unspecified),1.9% (inactive),1.08

SMILES,inhibition (concentration not given here),inhibition [1] [%]
Cc1nnc(SCC(=O)Nc2ccc(Cl)cn2)s1,-2.25% (inactive),-0.63
Cc1ccc(S(=O)(=O)Nc2ccc(C(=O)Nc3nccs3)cc2)cc1,4.81% (inactive),-2.49
Cn1cnnc1SCC(=O)Nc1ccccn1,9.88% (inactive),31.7
Clc1ccc(Cc2nc(-c3cccnc3)no2)cc1,5.04% (inactive),0.075
CCOc1cc2c(cc1OCC)C(c1ccc(OC)c(OC)c1)N(c1ccc(C(=O)O)cc1)C(=O)C2 (stereo unspecified),-8.01% (inactive),-1.54
COc1ccc(Br)cc1CNCc1cccs1,84.4% (inactive),24.4
C=CCn1c2ccccc2c2nnc(SCC(=O)Nc3cc(C)on3)nc21,-1.67% (inactive),-8.05
CC1=C(C(=O)Nc2nc3ccccc3s2)C(c2ccc(F)cc2)C2=C(CCCC2=O)N1 (stereo unspecified),-5.34% (inactive),0.795
CC(C)(NO)C(=O)c1ccc(Cl)cc1,1.66% (inactive),-5.03
CC12CCC(C(=O)NCc3ccccc3Cl)(CC1=O)C2(C)C (stereo unspecified),7.42% (inactive),-6.53
Cc1cc(NC(=O)COc2cc(C)c(Cl)c(C)c2)no1,3.92% (inactive),-7.52
CCOc1ccc2ccccc2c1C(=O)NCc1cccs1,17.9% (inactive),2.9
O=C(CC1(c2ccc(Cl)cc2)C(=O)c2ccccc2C1=O)N1CCCCC1,16% (inactive),-0.9
Cc1occc1C(=O)Nc1cc(=O)n(C)c(=O)n1C,3.62% (inactive),-1.31
Cc1c(C(=O)c2ccccc2)c(=O)n(C)c(=O)n1C,-8.62% (inactive),1.24
COc1ccc(OC)c(NC(=O)Cn2c(C)ccc2C)c1,5.31% (inactive),2.44
CC12CCC(C(=O)Nc3ccc(SC(F)F)cc3)(CC1=O)C2(C)C (stereo unspecified),7.67% (inactive),34.3
S=C(NCc1ccc(Cl)cc1)N1CCC2(CC1)OCCO2,-10.1% (inactive),-3.96
OCCNC(=S)NC1CCCCC1,-10.2% (inactive),-4.3
OCCNC/C=C/c1c(F)c(F)c(F)c(F)c1F,8.12% (inactive),1.91
O=C(c1ccc(Sc2nnc(Cc3ccccc3)n2-c2ccccc2)c([N+](=O)[O-])c1)N1CCCC1,-6.85% (inactive),7.99
COc1ccc(NC(=S)Nc2ccccc2OC(F)F)cc1OC,-38% (inactive),-5

SMILES,inhibition (concentration not given here),inhibition [1] [%]
Cc1ccc(OCc2nnc(SCC(=O)N3CCc4ccccc43)n2N)cc1C,-18.2% (inactive),-12.3
C=C1C2(C(=O)Nc3nc4ccc(Br)cc4s3)CCC(C2)C1(C)C (stereo unspecified),-2.38% (inactive),-1.19
Cc1cc(Cl)c(OCCOCCn2cnc3ccccc3c2=O)c(Br)c1,4.18% (inactive),-5.62
Cc1c(N2C(=O)C3C4C=CC(C5CC45)C3C2=O)c(=O)n(-c2ccccc2)n1C (stereo unspecified),-7.28% (inactive),-4.46
COc1ccc(NC(=S)N2CCCC2C(=O)N2CCCC2)cc1 (stereo unspecified),41.3% (inactive),7.73
CN(C)C(=O)c1ccccc1C(=O)N(C)C,-3.26% (inactive),34.3
C[C@@H](NC(=O)C1CCN(Cc2cccc(Cl)c2)CC1)c1ccccc1,19.5% (inactive),5.13
Cc1cccc(C(=O)Nc2ccc(I)cc2C(=O)N2CCCC2)c1,-0.8% (inactive),-1.35
C=CCn1c(SCC(=O)Nc2c(C)cc(I)cc2C)nnc1-c1ccco1,5% (inactive),-2.52
COc1cccc(-c2cc(C(F)(F)F)n3ncc(C(=O)OC(C)C)c3n2)c1,14.1% (inactive),15.9
Cc1cc(Br)c(NC(=O)CSc2ccc(Cl)cc2)cc1C,-1.15% (inactive),5.67
COc1ccc(N(C)NC(=O)Cc2ccccc2)cc1,16.7% (inactive),4.27
O=C(CC(NCc1ccccn1)C(=O)O)Nc1ccc(Cl)cc1 (stereo unspecified),4.17% (inactive),-9.2
COCc1cc(CN2CCCCC2)c(O)c2ncccc12,34% (inactive),5.26
COc1cc(C(=O)Nc2nnc(-c3sccc3C)s2)cc(OC)c1OC,-3.78% (inactive),-6.72
OCC(CO)(CO)NCC(O)CN1c2ccccc2Sc2ccccc21 (stereo unspecified),3.65% (inactive),-1.83
c1cncc(Nc2nc(-c3cccs3)cs2)c1,13.2% (inactive),-2.87
COc1ccc(Cl)cc1NC(=S)Nc1cccc(C)n1,-27.1% (inactive),-16.2
COc1ccc(C(=O)Nc2ncccc2O)cc1,10.3% (inactive),2.51
S=C(NCc1ccco1)NNC(=S)Nc1ccc(Cl)cc1,13.3% (inactive),5.16
CCCC(=O)c1ccc(N2CCN(C(=O)c3ccccc3Br)CC2)c(F)c1,1.55% (inactive),4.06
COC(=O)C1=CN(c2ccc(F)c(F)c2)C=C(C(=O)OC)C1c1cc(OC)ccc1OC,-1.54% (inactive),-3.16

SMILES,inhibition (concentration not given here),inhibition [1] [%]
Cc1sc(NCc2cc(Cl)ccc2O)nc1-c1ccc(F)cc1,14% (inactive),-2.93
O=C(Oc1ccc(Cl)cc1Br)c1ccc(F)cc1,-4.46% (inactive),-5.02
COc1c(S(=O)(=O)N2CCCN(S(=O)(=O)c3ccc(Cl)c(Cl)c3OC)CC2)ccc(Cl)c1Cl,8.96% (inactive),22.4
COc1cc(NC(=O)CS)cc(OC)c1,-28.8% (inactive),-11
CC(CCc1ccccc1)NC(=O)c1cccnc1 (stereo unspecified),14.2% (inactive),-1.57
CCOc1ccc(-n2nc3ccc(NC(=S)NC(=O)CC)cc3n2)cc1,-22.2% (inactive),-6.24
CC1(C)CC(=O)C2=C(C1)NC(Nc1nc3ccccc3s1)=NC21C(=O)Nc2ccccc21 (stereo unspecified),5.23% (inactive),-0.54
O=C(CCC(=O)Nc1ccccc1Cl)NNC(=S)NCc1ccco1,7.34% (inactive),30.6
O=C(CCCOc1ccc(Cl)cc1Cl)N1CCN(Cc2ccc3c(c2)OCO3)CC1,15.4% (inactive),5.35
CCc1[nH]nc2c1C1(CN3CCC1CC3)C(C#N)=C(N)O2 (stereo unspecified),-3.07% (inactive),-0.3
CCN1C(=O)Cc2cc(S(N)(=O)=O)ccc21,13.3% (inactive),0.76
O=C(NCCc1ccccc1)c1ccc(CNS(=O)(=O)c2cccc(Cl)c2)cc1,-4.41% (inactive),-10.6
Cc1ccc(NC(NC=O)C(Cl)(Cl)Cl)c(C)c1 (stereo unspecified),1.46% (inactive),2.8
CCc1cc(C(=O)OC)c(NC(=O)c2cc(Br)cs2)s1,6.03% (inactive),1.94
Cc1cccc(C)c1N1CCN(C(=O)N2CCCCC2)CC1,8.63% (inactive),-4.82
COc1ccc(-c2csc3ncnc(SCc4c(C)noc4C)c23)cc1,24.7% (inactive),4.67
Cc1cc2ccccc2n2c(SCC(=O)c3ccc4c(c3)OCCO4)nnc12,0.44% (inactive),-5.11
O=C(c1cccs1)N1C(=O)c2cccc3c(S(=O)(=O)N4CCCC4)ccc1c23,11.6% (inactive),-0.47
CCSc1nnc(NC(=O)c2csc3ccccc23)s1,-5.35% (inactive),-4.62
COc1cc(SC)ccc1C(=O)Nc1cccc(C(F)(F)F)c1,0.295% (inactive),-4.94
CCOC(=O)c1nnc2ccnn2c1N,-20.5% (inactive),-4.37
Cc1csc(NC(=O)CSc2nc3c(c(C(F)(F)F)c2C#N)CCC3)n1,4.09% (inactive),1.86
